From PubChem BioAssay (EPA / NIEHS) come the findings set out here.

Where “and” joins values, the source holds several entries; their conditions need not be identical. Equal values may be shown once. A structure can be active in one record and inactive in another. Calls of active or inactive are those of the source. How the source made its calls: active means hit-call score of the fitted dose curve at least 0.9, where 1 is the maximum; inactive means score below 0.9.

The nature of one test: CCTE_Shafer_MEA_dev_per_burst_interspike_interval: CCTE's Neural Network Formation Assay for Burst Interspike Interval, Shafer Lab (AID 2284044).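 Further: mean spike spacing inside bursts as AUC over recordings on days 5 7 9 12.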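 On AC50: potency for a decrease of within-burst interspike interval below DMSO level.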 The procedure, abridged: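 Primary rat cortical neurons on 48-well MEA plates, exposed from day 0 through day 12, treatment renewed at DIV 5 and 9. Within-burst interspike interval recorded days 5, 7, 9, 12, well-averaged, summarised as AUC; negative fit versus DMSO.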
On to `Clc1ccc(C(c2ccccc2Cl)C(Cl)(Cl)Cl)cc1` (configuration not stated), for which the molecule was called inactive.
`ClC1=C(Cl)[C@]2(Cl)[C@@H]3[C@@H]4C[C@@H]([C@H]5O[C@@H]45)[C@@H]3[C@@]1(Cl)C2(Cl)Cl`: the AC50 is 4.03 µM (active).
Consider `ClC1=C(Cl)[C@]2(Cl)[C@@H]3[C@@H](Cl)[C@H]4O[C@H]4[C@@H]3C1(Cl)C2(Cl)Cl`, for which the half-maximal activity concentration (AC50) was 15 µM (active).
As to `C=CC(N)=O`, the result was inactive.
In the case of `CO/C=C(/C(=O)OC)c1ccccc1COc1cccc(C(F)(F)F)n1`, the AC50 was 594 nM (active) and 761 nM (active).
Consider `O=C(O)C(F)(F)C(F)(F)C(F)(F)C(F)(F)C(F)(F)F`, for which the call was inactive.
Consider `COc1ccc(O)c(C(C)(C)C)c1`, for which the outcome was inactive.
Still for that read-out and setting: in the case of `O=S(=O)(O)C(F)(F)C(F)(F)C(F)(F)C(F)(F)F` it was “inactive”.
In the case of `CCOP(=S)(OCC)SCSC(C)(C)C`, the half-maximal activity concentration (AC50) is 17.4 µM (active) and the molecule was called inactive.
In the case of `ClC(Cl)=C(c1ccc(Cl)cc1)c1ccc(Cl)cc1`, the AC50 was 7.73 µM (active).

The next test can be described thus: CCTE_Shafer_MEA_dev_interburst_interval_mean: CCTE's Neural Network Formation Assay for Mean Interburst Interval, Shafer Lab (AID 2284046).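 Further: well-mean interburst interval of bursting electrodes as AUC over four recording days; curve fitted for decrease in interburst interval relative to DMSO.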 The procedure, abridged:
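Recordings on days 5, 7, 9 and 12 give well-mean interburst interval across actively bursting electrodes, summarized as area under the curve. Cultures: rat cortical neurons, continuous exposure from day 0, compound renewed at feeds; decrease analyzed versus DMSO.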
Turning to `Clc1ccc(C(c2ccccc2Cl)C(Cl)(Cl)Cl)cc1` (configuration not stated), the AC50 is 7.78 µM (active).
Turning to `ClC1=C(Cl)[C@]2(Cl)[C@@H]3[C@@H]4C[C@@H]([C@H]5O[C@@H]45)[C@@H]3[C@@]1(Cl)C2(Cl)Cl`, the molecule was classed as inactive.
The same measure, in the same setting: in the case of `ClC1=C(Cl)[C@]2(Cl)[C@@H]3[C@@H](Cl)[C@H]4O[C@H]4[C@@H]3C1(Cl)C2(Cl)Cl` it was “inactive”; in that of `C=CC(N)=O`, “inactive”.
As for `CO/C=C(/C(=O)OC)c1ccccc1COc1cccc(C(F)(F)F)n1`, the half-maximal activity concentration (AC50) was 534 nM (active) and 582 nM (active).
In the case of `O=C(O)C(F)(F)C(F)(F)C(F)(F)C(F)(F)C(F)(F)F`, the molecule was called inactive.
With `COc1ccc(O)c(C(C)(C)C)c1`, the molecule was classed as inactive.
The same measure, in the same setting: the result for `O=S(=O)(O)C(F)(F)C(F)(F)C(F)(F)C(F)(F)F` reads “inactive”.
For the molecule `CCOP(=S)(OCC)SCSC(C)(C)C`, the half-maximal activity concentration (AC50) is 23 µM (active) and 28.4 µM (active).
Same read-out and setting: in the case of `ClC(Cl)=C(c1ccc(Cl)cc1)c1ccc(Cl)cc1` it was 7.75 µM (active).

The nature of the next test: CCTE_Shafer_MEA_dev_network_spike_number: CCTE's Neural Network Formation Assay for Number of Network Spikes, Shafer Lab (AID 2284048).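 Further: synchronized bursts across electrodes counted on days 5 7 9 12 and integrated as AUC.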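 On AC50: fit as a loss of signal meaning fewer network spikes than DMSO.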 In short, it runs like this:
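Extracellular recordings from 16-electrode wells track network formation in rat cortical cultures under continuous treatment from plating. The endpoint is network spike number, expressed as AUC across DIV 5–12 relative to DMSO vehicle.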
As to `Clc1ccc(C(c2ccccc2Cl)C(Cl)(Cl)Cl)cc1` (configuration not stated), the AC50 is 2.71 µM (active).
Same read-out and setting: in the case of `ClC1=C(Cl)[C@]2(Cl)[C@@H]3[C@@H]4C[C@@H]([C@H]5O[C@@H]45)[C@@H]3[C@@]1(Cl)C2(Cl)Cl` it was 0.492 µM (active).
Same read-out and setting: the result for `ClC1=C(Cl)[C@]2(Cl)[C@@H]3[C@@H](Cl)[C@H]4O[C@H]4[C@@H]3C1(Cl)C2(Cl)Cl` reads 2.98 µM (active).
As to `C=CC(N)=O`, the outcome was inactive.
As to `CO/C=C(/C(=O)OC)c1ccccc1COc1cccc(C(F)(F)F)n1`, the AC50 was 179 nM (active) and 398 nM (active).
As for `O=C(O)C(F)(F)C(F)(F)C(F)(F)C(F)(F)C(F)(F)F`, the molecule was classed as inactive.
`COc1ccc(O)c(C(C)(C)C)c1`: the call was inactive.
As to `O=S(=O)(O)C(F)(F)C(F)(F)C(F)(F)C(F)(F)F`, the outcome was inactive.
For the molecule `CCOP(=S)(OCC)SCSC(C)(C)C`, the half-maximal activity concentration (AC50) is 18.9 µM (active) and the call was inactive.
On to `ClC(Cl)=C(c1ccc(Cl)cc1)c1ccc(Cl)cc1`, for which the concentration at half-maximal activity (AC50) is 1.23 µM (active).
